These results are taken from PubChem BioAssay (NCATS).

Results filed as inconclusive are left out. Activity calls are given as the source filed them. Calls follow the shape of the dose curve; as a rule, active = well fitted cell-killing curve with a large enough effect; inconclusive = small, poorly fitted or top-dose-only effect, or effect the other way; inactive = no such curve, though single readings can be large or run the other way.

A short description of test [1]: Quantitative High-Throughput drug screen in 47 multiple myeloma cell lines against the NCATS MIPE library collection: XG6_PLB cell viability assay (AID 1919865). Also: nearly all actives have a fitted effect of over 40% in size. Put shortly: (§1)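 Plated at 500 cells per well, myeloma lines received MIPE 4.0 compounds by pin tool. Following 48 h culture at 37 °C, CellTiter-Glo luminescence gave viability relative to DMSO and media-only controls.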

Test [2] can be described thus: Quantitative High-Throughput drug screen in 47 multiple myeloma cell lines against the NCATS MIPE library collection: XG1_PLB cell viability assay (AID 1919866). Also: nearly all actives have a fitted effect of over 35% in size. The essentials: as §1
Test [3] in a line: Quantitative High-Throughput drug screen in 47 multiple myeloma cell lines against the NCATS MIPE library collection: UTMC2_PLB cell viability assay (AID 1919868). Also: nearly all actives have a fitted effect of over 55% in size. Particulars: CellTiter-Glo ATP luminescence, 48 h; viability (% of DMSO control): at 45.8 µM (top of the series). Put shortly: as §1
Background: In ATP-based viability assays light output follows the ATP content of the culture.

Test [4] can be described thus: Quantitative High-Throughput drug screen in 47 multiple myeloma cell lines against the NCATS MIPE library collection: PE2_PLB cell viability assay (AID 1919869). Also: nearly all actives have a fitted effect of over 35% in size. The essentials:
as §1

Test [5] in a line: Quantitative High-Throughput drug screen in 47 multiple myeloma cell lines against the NCATS MIPE library collection: PCM6_Riken cell viability assay (AID 1919870). Also: nearly all actives have a fitted effect of over 30% in size. The essentials:
as §1

Test [6] in a line: Quantitative High-Throughput drug screen in 47 multiple myeloma cell lines against the NCATS MIPE library collection: RPMI8226_ATCC cell viability assay (AID 1919871). Also: nearly all actives have a fitted effect of over 30% in size. The essentials: as §1
A short description of test [7]: Quantitative High-Throughput drug screen in 47 multiple myeloma cell lines against the NCATS MIPE library collection: KMS11_JCRBsus cell viability assay (AID 1919873). Also: nearly all actives have a fitted effect of over 50% in size. The essentials:
as §1

Test [8] in a line: Quantitative High-Throughput drug screen in 47 multiple myeloma cell lines against the NCATS MIPE library collection: KMS28BM_JCRB cell viability assay (AID 1919874). Also: nearly all actives have a fitted effect of over 35% in size. Put shortly:
as §1

Test [9] can be described thus: Quantitative High-Throughput drug screen in 47 multiple myeloma cell lines against the NCATS MIPE library collection: VP6_DJ cell viability assay (AID 1919867). Also: nearly all actives have a fitted effect of over 40% in size. Put shortly:
as §1

The nature of test [10]: Quantitative High-Throughput drug screen in 47 multiple myeloma cell lines against the NCATS MIPE library collection: OPM2_DSMZ cell viability assay (AID 1919872). Also: nearly all actives have a fitted effect of over 30% in size. The essentials:
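Viability readout: CellTiter-Glo luminescence following 5 min room-temperature incubation with reagent. Prior exposure: 48 h, 37C, humidified 5% CO2, 500 cells per well.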
Potency is read from the fitted curve at half-maximal effect.

As to `COc1cccc2c1CCCC2CCCN1CCN(C2CCCCC2)CC1` (stereo unspecified), the Potency was 23.5 µM (active) in test [1]; 18.7 µM (active) in [2]; 16.6 µM (active) in [3]; 23.5 µM (active) in test [4]; 13.2 µM (active) in test [5]; 14.8 µM (active) in [6]. The Potency in [7] and in test [8] was 18.7 µM (active) in each case.

In the case of `N#CC1(c2ccc(NC(=O)c3cccnc3NCc3ccncc3)cc2)CCCC1`, the Potency in test [1] is 18.7 µM (active); in test [2] it was 20.9 µM (active); in test [9], 14.8 µM (active); in test [4], 18.7 µM (active). Further, the Potency entry in test [10] was “inactive”.

For the compound `Cc1ccc(C(=O)Nc2cccc(C(F)(F)F)c2)cc1Nc1nc(-c2cccnc2)nc2c1cnn2C`, the Potency in test [1] is 4.69 µM (active); in test [2] it was 10.5 µM (active); in test [4], 9.35 µM (active); in test [5], 20.9 µM (active); in [6], 18.7 µM (active); in test [10], 16.6 µM (active).

On to `CN1[C@@H]2CCC[C@@H]1CC(NC(=O)c1nn(C)c3ccccc13)C2` (stereo partly specified), for which the Potency result in test [1], in test [2], in test [4], in [5], in test [6] and in test [10] was “inactive” throughout. Also, the Potency entry in test [7] and in [8] was “inactive” throughout.

On to `Cc1ccc(Nc2cc(-c3cccc(N4C(=O)c5ccccc5C4=O)c3)ncn2)cc1NS(C)(=O)=O`, for which the Potency in [1] is 8.33 µM (active); in test [2] it was 18.7 µM (active); in [4], 16.6 µM (active); in [5], 14.8 µM (active); in test [10], 26.4 µM (active); in [7], 20.9 µM (active). Further, the Potency result in test [6] was “inactive”.

As for `COc1cc2c(cc1OC)CN(CCc1ccc(NC(=O)c3cc(OC)c(OC)cc3NC(=O)c3cnc4ccccc4c3)cc1)CC2`, the Potency in [1] was 18.7 µM (active); in test [2] it was 20.9 µM (active); in test [4], 26.4 µM (active); in test [5] it was 18.7 µM (active); in test [6], 0.418 µM (active). The Potency result in test [10] is “inactive”.

For `CON=C(C(=O)N[C@@H]1C(=O)N2C(C(=O)OCOC(=O)C(C)(C)C)=C(C=Cc3scnc3C)CS[C@H]12)c1csc(N)n1`, the Potency is 26.4 µM (active) in test [1], 18.7 µM (active) in test [2], 18.7 µM (active) in test [4] and 20.9 µM (active) in [5]. Further, the Potency entry in [6], in test [10], in test [7] and in [8] was “inactive” in each case.

Consider `CS(=O)(=O)N(Cc1ccco1)CC(O)Cn1c2ccccc2c2ccccc21` (stereo unspecified), for which the Potency result in test [1], in test [3] and in test [6] was “inactive” throughout. In addition, the Potency in [2] is 20.9 µM (active); in [4], 16.6 µM (active); in test [8], 26.4 µM (active).

In the case of `O=C(O)c1cc(O)c2c(c1)C(=O)c1cccc(O)c1C2=O`, the Potency entry in test [1], in [2], in test [4], in [5], in test [10] and in test [7] was “inactive” in each case. The Potency result in [8] was “inactive”. The Potency in [6] is 42.9 µM (active).

As to `CCCCCN(C)CCC(O)(P(=O)(O)O)P(=O)(O)O`, the Potency entry in test [1], in [2], in test [4], in test [5], in test [6] and in [10] was “inactive” each time. For the same compound, the Potency entry in [7] and in [8] was “inactive” in each case.

Consider `O=C(Nc1cccc(Br)c1)c1cccc(S(=O)(=O)N2CCCCCC2)c1`, for which the Potency in test [1] is 14.8 µM (active); in test [2], 16.6 µM (active); in test [9], 16.6 µM (active); in test [7], 18.7 µM (active).

In the case of `CC(C)(C)C(=O)Oc1ccc2c(c1)nc(NC(=O)c1cccc([N+](=O)[O-])c1)n2CCCO`, the Potency entry in test [1], in test [2], in [4], in test [5], in [10] and in [7] was “inactive” each time. For the same compound, the Potency result in [8] is “inactive”. In test [6], the Potency was 18.7 µM (active).

For the compound `CC1(C)CCC[C@@]2(C)[C@@H]1CC[C@@]1(C)OC(=O)C[C@H]21`, the Potency entry in [1], in test [2], in test [4], in test [5] and in test [10] was “inactive” in each case. Further, the Potency in test [6] is 2.09 µM (active).

Take `CC=CCC=CCCC(=O)[C@H]1O[C@@H]1C(N)=O`: the Potency was 18.7 µM (active) in [1]; 20.9 µM (active) in [2]; 23.5 µM (active) in test [9]; 23.5 µM (active) in test [4]; 20.9 µM (active) in [5]; 20.9 µM (active) in test [7]. Also, the Potency in [8] was 14.8 µM (active).

In the case of `COCCOC(=O)C1=C(C)NC2=C(C(=O)CC(c3ccccc3OC)C2)C1c1cccc(O)c1` (stereo unspecified), the Potency in test [1] was 2.64 µM (active); in test [2], 4.18 µM (active); in [9] it was 2.96 µM (active); in [4], 16.6 µM (active); in test [10], 16.6 µM (active); in [7], 5.26 µM (active).

`O=c1cc(-c2cccc3c2Sc2ccccc2S3)oc(N2CCOCC2)c1`: the Potency in test [1] is 18.7 µM (active); in test [2], 18.7 µM (active); in test [9], 14.8 µM (active); in [4], 18.7 µM (active); in [5], 14.8 µM (active); in [7] it was 20.9 µM (active).

Turning to `CC(=O)Nc1ccc([C@H](C)C(=O)Nc2ncc(C(C)C)s2)cc1`, the Potency in test [1] is 0.0935 µM (active); in test [2] it was 0.418 µM (active); in test [3], 3.72 µM (active); in [4], 2.35 µM (active); in test [5], 1.48 µM (active); in test [6], 2.64 µM (active). Further, the Potency in test [10] was 8.33 µM (active); in [7], 2.35 µM (active).

With `CCn1cc(C(=O)O)c(=O)c2ccc(C)nc21`, the Potency entry in test [1], in test [2], in test [4], in test [5], in [6] and in [10] was “inactive” each time.

In the case of `CC1(C)Cc2c(sc(NC(=S)NC(=O)c3ccccc3)c2C(=O)O)CO1`, the Potency is 14.8 µM (active) in test [1] and 8.33 µM (active) in [9]. Further, the Potency entry in test [2], in [5], in test [6], in test [7] and in test [8] was “inactive” throughout.

For `O=C1C[C@@H](c2ccc(O)cc2)Oc2cc(O)cc(O)c21`, the Potency entry in [1], in test [2], in [4], in test [5], in test [6] and in [10] was “inactive” each time. Moreover, the Potency entry in [7] and in test [8] was “inactive” in each case.
